# Experimental data taken from PubChem BioAssay (NCATS).
# Several values for one entry are separate records, joined by “and”; a condition that tells them apart may be missing. Equal entries are not always repeated. Records with an inconclusive call do not appear. Entries that show only a call come without a potency. More than one record can exist for a structure, and the calls need not agree. Activity calls are given as the source filed them. Calls come from the whole dose curve; as a rule, active = well fitted curve in the direction sought with a large enough effect; inconclusive = small, poorly fitted or top-dose-only effect, or another doubt; inactive = no such curve, though single readings can be large; an effect the other way counts as inactive or inconclusive.
# Biological target: Guanine nucleotide-binding protein G(i) subunit alpha-1 (Homo sapiens) (UniProt P63096)
# Sequence (P63096 whole entry, looked up): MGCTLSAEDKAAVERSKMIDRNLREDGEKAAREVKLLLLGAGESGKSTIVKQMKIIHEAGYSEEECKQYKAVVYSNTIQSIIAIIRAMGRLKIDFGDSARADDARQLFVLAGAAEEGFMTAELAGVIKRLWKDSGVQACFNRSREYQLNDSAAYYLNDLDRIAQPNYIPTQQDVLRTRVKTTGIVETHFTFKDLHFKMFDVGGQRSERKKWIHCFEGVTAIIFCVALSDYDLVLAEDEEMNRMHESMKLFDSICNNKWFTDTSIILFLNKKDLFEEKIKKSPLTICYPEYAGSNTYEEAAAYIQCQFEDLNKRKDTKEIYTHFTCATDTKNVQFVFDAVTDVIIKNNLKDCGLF
# Test: qHTS Assay for Inhibitors of RGS12 GoLoco Motif Activity (Green Fluorophore) (AID 879);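 note: negative values mean loss of peptide binding seen as reduced polarization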
# Conditions: Galphai1/FITC-RGS12 GoLoco peptide, fluorescence polarization; series mostly up to 57.1 µM
# Outline: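 Fluorescence polarization assay: 50 nM Gαi1 with 10 nM FITC-labeled RGS12 GoLoco peptide in 10 mM Tris pH 7.5, 150 mM NaCl, 0.1 mM GDP, 0.05% NP40, 10 min at room temperature with compound.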
row,Structure (SMILES),Potency
1,NC1(C(=O)O)CCCCC1,inactive
2,N=C(N)SCCc1cnc[nH]1,inactive
3,CC[C@H](NC(=O)c1c(C)c(-c2ccccc2)nc2ccccc12)c1ccccc1,inactive
4,O=[N+]([O-])c1cccc2cn[nH]c12,inactive
5,CNC(=O)c1cc2c(cn1)[nH]c1ccccc12,inactive
6,Fc1ccc(CN(C2=NCCN2)c2c(Cl)cccc2Cl)cc1,inactive
7,CCn1c(=O)[nH]c2cc(Cl)c(Cl)cc21,inactive
8,COc1ccc2c(c1)c(CC(=O)O)c(C)n2C(=O)c1ccccc1,inactive
9,Cn1cc(C(=O)OCC2CCN(CCNS(C)(=O)=O)CC2)c2ccccc21,inactive
10,CCSC(=N)N,inactive
11,O=C1Cc2c([nH]c3ccc(Br)cc23)-c2ccccc2N1,inactive
12,N[C@H](C(=O)O)c1cc(O)cc(O)c1,inactive

# Biological target: Cytochrome P450 3A4 (Homo sapiens) (UniProt P08684)
# Sequence (P08684 whole entry, looked up): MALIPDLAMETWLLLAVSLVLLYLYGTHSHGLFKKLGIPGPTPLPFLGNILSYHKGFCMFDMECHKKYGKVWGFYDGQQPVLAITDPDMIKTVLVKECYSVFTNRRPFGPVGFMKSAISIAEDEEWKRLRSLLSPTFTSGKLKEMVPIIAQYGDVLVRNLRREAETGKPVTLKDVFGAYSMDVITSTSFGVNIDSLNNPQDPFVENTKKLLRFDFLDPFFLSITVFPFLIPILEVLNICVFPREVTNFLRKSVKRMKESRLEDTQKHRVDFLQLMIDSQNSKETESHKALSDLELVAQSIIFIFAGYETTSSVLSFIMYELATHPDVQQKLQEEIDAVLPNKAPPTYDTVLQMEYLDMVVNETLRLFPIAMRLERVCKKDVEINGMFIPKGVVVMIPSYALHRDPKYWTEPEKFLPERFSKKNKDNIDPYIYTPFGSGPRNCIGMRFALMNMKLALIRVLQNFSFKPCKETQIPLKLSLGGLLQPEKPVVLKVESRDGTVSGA
# Test: qHTS Assay for Inhibitors and Substrates of Cytochrome P450 3A4 (AID 884); note: nearly all actives have a fitted effect of over 50% in size; note: potency is the fitted concentration of half-maximal effect
# Conditions: recombinant CYP3A4, Luciferin-PPXE luminescence; series mostly up to 57.1 µM
# Outline: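 20 nM human CYP3A4 with 25 uM Luciferin-PPXE (at KM) in 200 mM KPO4, preincubated 10 min with compound; NADPH regeneration started a 60 min RT reaction. Luciferin detected by luminescence, normalized to 57 uM ketoconazole as full inhibition.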
row,Structure (SMILES),Potency
1,CN1C2CCC1CC(OC(c1ccccc1)c1ccccc1)C2 (centres undefined),inactive
2,C=C(C)C1CC=C(C(=O)O)CC1 (centres undefined),inactive
3,CC1=C(/C=C/C(C)=C/C=C/C(C)=C\C(=O)O)C(C)(C)CCC1,inactive
4,c1ccc(C2CN3CCSC3=N2)cc1 (centres undefined),inactive
5,CN(C)CCC(c1ccc(Br)cc1)c1ccccn1 (centres undefined),inactive
6,O=C1OC(=O)C2C3CCC(O3)C12 (centres undefined),inactive
7,Nc1nc2c(cnn2CCc2ccccc2)c2nc(-c3ccco3)nn12,31.6 µM (active)
8,CCCCCCCCCCC(C)(C)C(=O)Nc1c(OC)cc(OC)cc1OC,7.94 µM (active)
9,Oc1cc(O)c2c(c1)O[C@H](c1ccc(O)c(O)c1)[C@@H](O)C2,inactive
10,CC(C)(C)c1ccc(/C=C/C(=O)Nc2ccc3c(c2)OCCO3)cc1,inactive
11,c1ccc(C(NCCNC(c2ccccc2)c2ccccc2)c2ccccc2)cc1,inactive

# Biological target: Cytochrome P450 3A4 (Homo sapiens) (UniProt P08684)
# Test: qHTS Assay for Activators of Cytochrome P450 3A4 (AID 885); note: nearly all actives have a fitted effect of over 65% in size; note: potency is the fitted concentration of half-maximal effect
# Conditions: recombinant CYP3A4, Luciferin-PPXE luminescence, 60 min; series mostly up to 57.1 µM
# Outline: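 Signal was normalized against complete inhibition by 57 uM ketoconazole. The reaction used 20nM CYP3A4 with 25uM Luciferin-PPXE, 10-min compound preincubation and a 60-min NADPH-supported step at RT.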
Structure (SMILES),Potency,"activity change, positive = activation"
COc1ccc2c(c1)c(CC(=O)O)c(C)n2Cc1ccc(Cl)cc1,inactive,–
O=c1[nH]c(=S)[nH]c(-c2ccccc2)c1Cc1c(O)ccc2ccccc12,–,-42.7% [at 11.4 µM] (inactive)
Cc1nc(N=Nc2ccc(C(=O)O)cc2)c(COP(=O)(O)O)c(C=O)c1O,inactive,–
N=C(N)SCCc1cnc[nH]1,inactive,–
Nc1nc2c(cnn2CCc2ccccc2)c2nc(-c3ccco3)nn12,inactive,–
CCCCCCCCCCC(C)(C)C(=O)Nc1c(OC)cc(OC)cc1OC,inactive,–
CNC(=O)c1cc2c(cn1)[nH]c1ccccc12,inactive,–
NC[C@@H]1O[C@H](c2ccccc2)Cc2c1ccc(O)c2O,inactive,–
CCn1c(=O)[nH]c2cc(Cl)c(Cl)cc21,inactive,–
NC1CONC1=O (centres undefined),inactive,–
CCSC(=N)N,inactive,–
C=C1C(=O)O[C@@H]2[C@H]3O[C@]3(C)CCC=C(C)CC[C@@H]12,inactive,–
CCc1ccc2c(-c3cccc(Cl)c3)nc(=O)n(CC)c2n1,inactive,–
C[C@H](O)C(=O)C1=Nc2c(nc(N)[nH]c2=O)NC1,inactive,–
O=C1Cc2c([nH]c3ccc(Br)cc23)-c2ccccc2N1,inactive,–
CN(C)CCCc1cc(C(=O)Nc2ccc(-c3ccncc3)cc2)ccc1O,inactive,–
c1ccc(C(NCCNC(c2ccccc2)c2ccccc2)c2ccccc2)cc1,5.01 µM (active),–
N[C@H](C(=O)O)c1cc(O)cc(O)c1,inactive,–

# Biological target: Cytochrome P450 2D6 (Homo sapiens) (UniProt P10635)
# Sequence (P10635 whole entry, looked up): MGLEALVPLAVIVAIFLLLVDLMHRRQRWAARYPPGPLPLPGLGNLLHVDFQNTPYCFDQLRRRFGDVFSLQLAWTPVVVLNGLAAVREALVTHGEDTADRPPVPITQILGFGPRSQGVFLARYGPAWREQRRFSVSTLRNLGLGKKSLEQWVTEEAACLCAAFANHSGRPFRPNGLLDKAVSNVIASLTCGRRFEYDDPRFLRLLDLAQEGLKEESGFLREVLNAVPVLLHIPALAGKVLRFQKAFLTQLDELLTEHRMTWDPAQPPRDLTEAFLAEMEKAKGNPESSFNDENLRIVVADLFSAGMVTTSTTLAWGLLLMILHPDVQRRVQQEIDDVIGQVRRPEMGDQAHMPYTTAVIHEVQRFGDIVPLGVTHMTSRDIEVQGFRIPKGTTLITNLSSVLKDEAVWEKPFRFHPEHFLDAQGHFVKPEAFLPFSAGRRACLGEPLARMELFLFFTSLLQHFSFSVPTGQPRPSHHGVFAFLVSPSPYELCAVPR
# Test: qHTS Assay for Inhibitors and Substrates of Cytochrome P450 2D6 (AID 891); note: nearly all actives have a fitted effect of over 60% in size; note: potency is the fitted concentration of half-maximal effect
# Conditions: recombinant CYP2D6, luciferin-ME EGE luminescence; series mostly up to 57.1 µM
# Outline: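 Human CYP2D6 (5 nM) with 30 uM Luciferin-ME EGE (at Km) in 100 mM KPO4, compound preincubated 10 min, then NADPH regeneration system for 60 min at room temperature. Luciferin read by luminescence; normalized to 1.43 uM quinidine.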
row,Structure (SMILES),Potency
1,NC1(C(=O)O)CCCCC1,inactive
2,CSC(=N)N,0.0501 µM (active)
3,O=C(c1ccc2c(c1)OCCO2)N1CCCCC1,inactive
4,N=C(N)SCCc1cnc[nH]1,6.31 µM (active)
5,CC[C@H](NC(=O)c1c(C)c(-c2ccccc2)nc2ccccc12)c1ccccc1,inactive
6,O=[N+]([O-])c1cccc2cn[nH]c12,inactive
7,CNC(=O)c1cc2c(cn1)[nH]c1ccccc12,inactive
8,Fc1ccc(CN(C2=NCCN2)c2c(Cl)cccc2Cl)cc1,1.26 µM (active)
9,CCn1c(=O)[nH]c2cc(Cl)c(Cl)cc21,inactive
10,COc1ccc2c(c1)c(CC(=O)O)c(C)n2C(=O)c1ccccc1,inactive
11,Cn1cc(C(=O)OCC2CCN(CCNS(C)(=O)=O)CC2)c2ccccc21,inactive
12,CCSC(=N)N,3.98 µM (active)
13,Oc1cc(O)c2c(c1)O[C@H](c1ccc(O)c(O)c1)[C@@H](O)C2,inactive
14,C=C1C(=O)O[C@@H]2[C@H]3O[C@]3(C)CCC=C(C)CC[C@@H]12,inactive
15,O=C1Cc2c([nH]c3ccc(Br)cc23)-c2ccccc2N1,inactive and 398 nM (active)
16,CN(C)CCCc1cc(C(=O)Nc2ccc(-c3ccncc3)cc2)ccc1O,5.01 µM (active)
17,N[C@H](C(=O)O)c1cc(O)cc(O)c1,inactive
18,C[C@](Cc1ccc(O)c(O)c1)(NN)C(=O)O,inactive
